Avidin fluor = avidin bead compound fluorescence profile | AID 1775 | 220,000 compounds, 0.38% hits | Avidin beads, compound fluorescence 488/530 nm, flow cytometry; stronger effect = higher value | fluorescence (KMESF) at 10 µM; in the data active = fluorescence above about 47
RGS4-Gao reg = modulates binding of RGS4 to human Galphao | binding response (% of control), % at 10 µM | P09471 | Multiplexed bead flow cytometry; actives lie on both sides | 220,000 compounds, 0.33% hits; in the data active = binding response below about 49% or above about 150%; inactive = in between;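 also: fluorescent Galphao activated with aluminum fluoride binding bead-coupled RGS4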
Target sequence (P09471 whole entry, looked up): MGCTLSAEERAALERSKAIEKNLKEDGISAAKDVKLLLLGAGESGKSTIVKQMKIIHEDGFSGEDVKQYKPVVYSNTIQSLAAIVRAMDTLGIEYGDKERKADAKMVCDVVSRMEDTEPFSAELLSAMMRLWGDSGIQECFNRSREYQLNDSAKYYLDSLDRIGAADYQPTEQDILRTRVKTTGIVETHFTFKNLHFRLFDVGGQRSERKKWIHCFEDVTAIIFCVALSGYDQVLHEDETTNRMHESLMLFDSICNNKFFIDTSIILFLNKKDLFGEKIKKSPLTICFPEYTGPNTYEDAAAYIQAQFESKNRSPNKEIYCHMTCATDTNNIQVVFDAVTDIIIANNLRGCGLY
RGS7-Gao = regulators of human RGS7-Galphao interaction | Multiplexed bead flow cytometry, RGS7-Galphao binding; actives lie on both sides | P09471 | binding response (% of control), % at 10 µM | AID 1439 | 220,000 compounds, 0.35% hits; in the data active = binding response below about 49% or above about 150%;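 also: fluorescent Galphao held in activated GDP-AlF4 state binding bead-coupled RGS7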
RGS16-Gao HTS = RGS16-Galphao interaction regulator (human); O15492+P09471; bead-based flow cytometry RGS16-Galphao binding, fluorescence; actives lie on both sides; binding response (% of control), % at 10 µM; 220,000 compounds, 0.38% hits; AID 1441;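 also: Galphao activated by GDP with aluminum fluoride before binding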
GSH bead fluor = GSH bead compound fluorescence profile. GSH beads flow cytometry, compound fluorescence 488/530 nm; stronger effect = higher value. AID 1776. 190,000 compounds, 0.25% hits. fluorescence (KMESF) at 10 µM; in the data active = fluorescence above about 89;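 also: glutathione beads carrying GST-tagged Bcl family fusion proteins plus one bare bead set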
RGS8-Gao = human RGS8-Galphao interaction regulation. AID 1423. multiplexed bead flow cytometry, RGS8-Galphao binding; actives lie on both sides. response (percent of control binding), % at 10 µM. 220,000 compounds, 0.34% hits; in the data active = response below about 60% or above about 140%; inactive = in between;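 also: Galphao activated as the GDP aluminium fluoride complex binding bead-coupled RGS8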
RGS4-Gao HTS = modulates binding between human RGS4 and Galphao | multiplexed bead flow cytometry, RGS–Galpha-o binding | RGS4–Galpha-o binding response, % at 10 µM | 1,600 compounds, 99% hits | shares compounds with RGS16-Gao HTS | AID 1504;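 also: fluorescently labeled Galpha-o bound to GDP with aluminium fluoride binding biotinylated RGS beads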
Avidin counter = counter-screen: compounds disrupting biotin binding to avidin beads. shares compounds with RGS16-Gao HTS. streptavidin beads, fluorescein-biotin binding, flow cytometry. inhibition, % at 10 µM. 1,700 tested, under 10 active. AID 1783;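 active = inhibition above 50%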;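 also: median green fluorescence of gated singlet beads compared with DMSO control wells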
RGS8-Gao single = RGS8-Galphao interaction regulation, single point confirmation. shares compounds with RGS16-Gao HTS. 1,700 compounds, 3% hits. bead-based flow cytometry RGS8-Galphao binding, fluorescence; actives lie on both sides. AID 1836. binding response (% of control), % at 10 µM; in the data active = binding response below about 72% or above about 130%; inactive = in between;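 also: Galphao activated as GDP AlF4 complex before binding bead RGS8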
RGS7-Gao confirm = confirmation of regulators of human RGS7-Galphao interaction; response (percent of control binding), % at 10 µM; shares compounds with RGS16-Gao HTS; 1,700 compounds, 7.8% hits; bead-based flow cytometry RGS7-Galphao binding; actives lie on both sides; AID 1837; in the data active = response below about 75% or above about 130%; inactive = in between;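 also: fluorescent Galphao activated with GDP and aluminum fluoride binding bead-coupled RGS7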
RGS16-Gao single = RGS16-Galphao interaction regulation, single point confirmation | shares compounds with RGS16-Gao HTS | response (% of control binding), % at 10 µM | bead-based flow cytometry, RGS16-Galphao binding; actives lie on both sides | 1,700 compounds, 4% hits; in the data active = response below about 74% or above about 130%; inactive = in between;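 also: Galphao activated as the GDP aluminium fluoride complex binding bead-coupled RGS16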
RGS4-Gao single = RGS4-Galphao interaction regulation, single point confirmation. shares compounds with RGS16-Gao HTS. binding response (% of control), % at 10 µM. AID 1840. 1,700 compounds, 4% hits. RGS4-Galphao binding, multiplexed bead flow cytometry; actives lie on both sides; in the data active = binding response below about 74% or above about 130%; inactive = in between
RGS19-Gao conf = confirmation of regulators of human RGS19-Galphao interaction. AID 1841. 1,700 compounds, 5% hits. shares compounds with RGS16-Gao HTS. response (percent of control binding), % at 10 µM. bead-based flow cytometry RGS19-Galphao binding; actives lie on both sides; in the data active = response below about 50% or above about 160%; inactive = in between
Of the large screens only hits and unclear results are named; the others gave an inactive call (follow-up assays come after a bar, where shown); [ ] = remark or other dose. In the library only some 1.2% were active in any assay of this set; here they are far more common. Unless noted, no rule for the calls is given here.

Cc1ccc(C(C(=O)NC2CCCC2)N(Cc2cccnc2)C(=O)c2snc(C(N)=O)c2N)o1 (stereo unspecified)	none
Cc1[nH]c2ccccc2c1C(=O)C(=O)N1CCN(C(=O)c2ccco2)CC1	none
O=C(C1CCN(S(=O)(=O)c2ccc(F)cc2)CC1)N1CCOCC1	Avidin fluor 110, RGS7-Gao 167.6[activator] | RGS4-Gao HTS 115.1 | Avidin counter inactive | RGS8-Gao single inactive | RGS7-Gao confirm inactive | RGS16-Gao single inactive | RGS4-Gao single inactive | RGS19-Gao conf inactive
Cc1c(NC(=O)COC(=O)c2ccccc2Cl)c(=O)n(-c2ccccc2)n1C	none
COC(=O)c1cc(NS(=O)(=O)c2ccc(N3CCOCC3)c(N)c2)cc(C(=O)OC)c1	none
O=C(Nc1ccc(Oc2ccccc2)cc1)C1CCCO1 (stereo unspecified)	none
Cc1c(NC(=O)COC(=O)COc2ccc(Nc3ccccc3)cc2)c(=O)n(-c2ccccc2)n1C	RGS7-Gao 155[activator], RGS8-Gao 140[activator] | RGS4-Gao HTS 143
CC(C)c1onc(C(=O)N(C)Cc2ccccc2)c1[N+](=O)[O-]	RGS16-Gao HTS 24 | RGS4-Gao HTS 89 | Avidin counter inactive | RGS8-Gao single inactive | RGS7-Gao confirm inactive | RGS16-Gao single inactive | RGS4-Gao single inactive | RGS19-Gao conf inactive
Cc1cccc(OCCCn2c(CO)nc3ccccc32)c1	RGS7-Gao inconclusive (no result: GSH bead fluor)
COc1ccccc1NC(=O)c1c(N=Cc2cccc([N+](=O)[O-])c2)cnn1C	RGS7-Gao inconclusive (no result: GSH bead fluor)
COc1ccc(C(=O)NC(=S)Nc2ccc3oc(=O)ccc3c2)cc1OC	RGS16-Gao HTS 243[activator] | RGS4-Gao HTS 121 | Avidin counter inactive | RGS8-Gao single inactive | RGS7-Gao confirm inactive | RGS16-Gao single inactive | RGS4-Gao single inactive | RGS19-Gao conf inactive
O=C(NNc1ccc(O)cc1)c1ccc(Br)cc1	none
Cc1nnc(SCc2ccccn2)n(N)c1=O	none
CC1CCN(CCCn2c(SCC(=O)Nc3ccccc3Cl)nc3ccccc3c2=O)CC1	RGS8-Gao 145[activator] | RGS4-Gao HTS 119 | Avidin counter inactive | RGS8-Gao single inactive | RGS7-Gao confirm inactive | RGS16-Gao single inactive | RGS4-Gao single inactive | RGS19-Gao conf inactive
O=C(NC(=S)N1CCN(c2ccc(C(F)(F)F)cc2[N+](=O)[O-])CC1)c1cccs1	none
COc1ccc(C(=O)c2c[nH]c(C(=O)NCc3ccco3)c2)cc1	RGS4-Gao reg 29, RGS7-Gao 20, RGS16-Gao HTS 1.2, RGS8-Gao 18 | Avidin counter inactive | RGS8-Gao single inactive | RGS7-Gao confirm inactive | RGS16-Gao single inactive | RGS4-Gao single inactive | RGS19-Gao conf inactive
Cc1c(NC(=O)CSc2n[nH]c(=O)n2-c2ccccc2)c(=O)n(-c2ccccc2)n1C	none
Cc1ccccc1NC(=S)NCc1cccn1C	RGS16-Gao HTS 178[activator] | RGS4-Gao HTS 97 | Avidin counter inactive | RGS8-Gao single inactive | RGS7-Gao confirm inactive | RGS16-Gao single inactive | RGS4-Gao single inactive | RGS19-Gao conf inactive
NC(=O)Cn1nc2sc3ccccc3n2c(=O)c1=O	RGS7-Gao inconclusive (no result: GSH bead fluor)

Bioassay records as filed in PubChem.
